Source: PubChem BioAssay AID1619 (SRMLSC, 2009)
The whole screen tested about 220,000 compounds, of which about 830 (0.38%) were called active.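 How the source made its calls: active means compound inhibiting the enzyme by more than half at any dose during confirmatory dose-response retesting; inconclusive means strong single-dose inhibitors picked by rank but not retested; inactive means the rest.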 Not all results are given here. Entries with a potency or affinity are not part of this list.

target: Leucine aminopeptidase (Plasmodium falciparum (isolate 3D7)) (UniProt Q8IL11); test: P. falciparum M17LAP inhibitors, primary screen, biochemical, fluorogenic H-Leu-NHMec substrate, 1536-well (AID 1619); settings: recombinant M17LAP, H-Leu-NHMec fluorogenic kinetic assay; at 30 µM; hits give high values;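 further: plate controls were full reaction with DMSO carrier for no effect and no enzyme background for full effect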
Sequence (Q8IL11 whole entry, looked up): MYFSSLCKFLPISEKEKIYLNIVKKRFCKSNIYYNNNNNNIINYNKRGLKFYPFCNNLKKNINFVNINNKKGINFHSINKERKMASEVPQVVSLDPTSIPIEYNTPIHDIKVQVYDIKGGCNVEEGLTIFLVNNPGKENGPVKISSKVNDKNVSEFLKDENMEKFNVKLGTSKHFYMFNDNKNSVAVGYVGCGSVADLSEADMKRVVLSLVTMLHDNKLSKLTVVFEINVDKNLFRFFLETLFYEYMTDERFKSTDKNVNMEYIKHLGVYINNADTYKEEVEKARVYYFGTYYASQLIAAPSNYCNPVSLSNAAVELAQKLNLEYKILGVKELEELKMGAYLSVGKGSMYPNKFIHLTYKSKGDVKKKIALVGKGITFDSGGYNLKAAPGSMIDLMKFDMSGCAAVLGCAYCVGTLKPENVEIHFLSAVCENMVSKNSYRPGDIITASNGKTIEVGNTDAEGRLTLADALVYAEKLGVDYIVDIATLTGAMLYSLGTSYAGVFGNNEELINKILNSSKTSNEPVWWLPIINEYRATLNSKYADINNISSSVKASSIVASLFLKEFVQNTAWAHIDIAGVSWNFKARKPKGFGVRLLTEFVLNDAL

inhibition, inactive:
O=C1NC(=S)S/C1=C\c1cc2ccccc2nc1N1CCCCC1 8.4%, COc1ccc2nc(N3CCCCC3)c(/C=C3\SC(=S)NC3=O)cc2c1 15.3%, O=C(CSCc1ccccc1Br)N/N=C/c1ccc(OCC(=O)N2CCCCC2)cc1 9.49%, O=C1NC2(CCCCC2)C(=O)N1/N=C/c1ccccc1Br -1.17%, CCCc1nc2ccccc2c(=O)n1/N=C/c1ccc(O)cc1 -6.52%, CCCc1nc2ccccc2c(=O)n1/N=C/c1ccccc1O -13.5%, Cc1ccc(-c2cccc(NC(=O)C3C(C(=O)O)[C@@H]4C=C[C@H]3C4)c2)o1 (stereo partly drawn) 22.7%, Cc1ccc(-c2ccc(NC(=O)C3C4C=CC(C4)C3C(=O)O)cc2)o1 (stereo not drawn) 51.5%, CCOC(=O)C/C(C)=N/NC(=O)C1CC1(c1ccccc1)c1ccccc1 (stereo not drawn) -7.82%, Cc1cc(NC(=O)c2ccc(NC(=O)C3CC3)cc2)no1 -1.13%, COc1ccc(Br)cc1CN(C)C(C)C(=O)Nc1cccc(C(C)=O)c1 (stereo not drawn) -4.69%, Cc1ccc(NC(=O)Cn2cc3c(n2)CCC(C)C3)cc1 (stereo not drawn) -7.43%, CC1CCc2nn(CC(=O)Nc3ccc(F)cc3F)cc2C1 (stereo not drawn) 6.54%, CC1CCN(S(=O)(=O)c2ccc3ncn(CC(=O)N(C)Cc4ccccc4)c(=O)c3c2)CC1 3.66%, COc1ccc(N2C(=O)CCC(C(=O)N3CCCCCC3)C2c2ccc(OC)c(OC)c2)cc1 (stereo not drawn) -1.54%, CCCCC(CC)C(=O)NCC(C)NC(=O)C(CC)CCCC (stereo not drawn) 2.99%, CCOc1ccc(C(=O)NCC(=O)OCC(=O)Nc2ccccc2OCC)cc1 0.01%, CC(OC(=O)Cc1coc2ccc3ccccc3c12)C(=O)Nc1ncc(Cl)cc1Cl (stereo not drawn) 5.82%, Cn1c(=O)[nH]c(=O)c2c1nc(NC1CCCCC1)n2CC(=O)NC1CCCCC1 10.2%, COc1cccc(NC(=O)CC2COc3ccccc3O2)c1 (stereo not drawn) 7.49%, COc1ccc(NC(=O)CCC2COc3ccccc3O2)c(OC)c1 (stereo not drawn) 11.9%, COc1cc(OC)c(OC)cc1NC(=O)CC1COc2ccccc2O1 (stereo not drawn) -17.5%, COc1ccc(C)cc1NC(=O)CC1COc2ccccc2O1 (stereo not drawn) 4.49%, FC(F)(F)c1ccccc1NC(=S)N1CCN(c2ccccn2)CC1 1.6%, Oc1cc(Cc2ccccc2)cnc1CN1CCOCC1 -3.17%, CCCCCOP(=O)(c1ccccc1)c1ccccc1 -7.38%, CCc1ccc(-n2c(SCC(=O)N3Cc4ccccc4CC3C(=O)O)nnc2-c2ccncc2)cc1 (stereo not drawn) -6.38%, CC(c1ccon1)N(C)Cc1c(C(=O)N(C)Cc2ccccc2)nc2ccccn12 (stereo not drawn) 11.8%, Cc1cc(C(=O)CSc2cccc[n+]2[O-])c(C)n1-c1ccc(Br)cc1 1.39%, CCN1c2ccccc2-c2nc3ccccc3n2C1c1cccnc1 (stereo not drawn) -45%, O=C(COC(=O)CCC(=O)c1ccc(Cl)cc1)NC1CC1 10.9%, O=C(c1ccccc1Cl)N1CCn2c1nc1ccccc12 24.5%, CCOCCCn1c(SCC(=O)Nc2cc(C(C)(C)C)nn2-c2ccccc2)nc2ccccc2c1=O -8.18%, O=C1/C(=C/c2ccc([N+](=O)[O-])cc2)C=C(c2ccccc2)N1c1ccccc1 1.75%, O=C(O)c1cccc(N2C(=O)/C(=C/c3ccc([N+](=O)[O-])cc3)C=C2c2ccccc2)c1 31.6%, CCOC(=O)CC(=O)CSc1nc(C)cc(C)c1C#N -4.47%, COc1cc(NC(=O)c2cccc(C)c2)c(OC)cc1NC(=O)CN1CCOCC1 14.9%, CN1C(=O)S/C(=C\c2ccccc2OCc2ccc(C(=O)O)cc2)C1=O 5.62%, O=C(O)COc1ccccc1/C=C1\SC(=Nc2ccc(F)cc2)N(c2ccc(F)cc2)C1=O 2.19%, Cc1ccccc1/C=C1\SC(=S)N(/N=C/c2cc([N+](=O)[O-])ccc2O)C1=O 15.5%, O=C(O)COc1ccccc1/C=C1\SC(=S)N(c2cccnc2)C1=O 10.2%, Cc1cccc(C2c3[nH]c4ccccc4c3CCN2C(=O)c2cn(C)c3ccccc3c2=O)n1 (stereo not drawn) 8.5%, COCCCNC(=S)N/N=C/c1ccccc1O 19.4%, CCc1ccc(NC(=O)CSc2nnc(CC)c(CC)n2)cc1 29.2%, O=C(O)CCCC(=O)Nc1cccc(C(F)(F)F)c1 24.8%, Cc1cc(C)nc(SCc2nnc(SCC(=O)Nc3ccc(Cl)c(C(F)(F)F)c3)o2)n1 10.2%, CNCC(=O)Nc1ccc(Cl)c(C(F)(F)F)c1 -1.94%, CCc1nnc(SCC(=O)Nc2ccccc2)nc1CC 21.8%, O=C(CSC1=NCCN1)Nc1cccc(C(F)(F)F)c1 -6.47%, Cc1cc(C)nc(/N=C(\NC(=O)C(C)(C)C)Nc2ccc(F)cc2)n1 12.7%, CN(C)CCNC(=S)Nc1ccc(-c2nc3ccccc3[nH]2)cc1 18.8%, COc1ccc(-c2csc3nc(C)nc(N4CCN(c5ccc(C(C)=O)cc5)CC4)c23)cc1OC -3.5%, COCCSc1ccccc1C(=O)N1CCCC(C)C1 (stereo not drawn) -3.2%, CC(C)(C)C(=O)Nc1cccc(-c2ncon2)c1 1.81%, NS(=O)(=O)c1ccc(NC(=O)Cn2ncc3c2-c2ccccc2OC3)cc1 -1.22%, COc1ccc(OC)c(CNC(=O)Cc2c(C(=O)O)[nH]c3ccccc23)c1 28.4%, COc1cccc(CNC(=O)Cc2c(C(=O)O)[nH]c3ccccc23)c1 8.02%, Cc1ccc(NC(=O)C(=O)NCC2CCCO2)cc1C (stereo not drawn) -1.64%, COCc1nnc(NS(=O)(=O)c2ccc(C)cc2)s1 4.91%, COc1ccc(S(=O)(=O)Nc2nncs2)cc1 54.3%, Cc1cc(C)c(C#N)c(SCC(=O)Nc2ccccc2C(N)=O)n1 -14.1%, COc1ccc(-c2cc(C(F)(F)F)c(C#N)c(SCC(=O)Nc3ccccc3C#N)n2)cc1 -5.46%, COCc1cc(C)nc(SCC(=O)Nc2ccccc2C)c1C#N -1.72%, Cc1nc(SCC(=O)Nc2ccc(F)cc2)c(C#N)c(C)c1CC(=O)c1ccc(Br)cc1 -7.6%, Cc1cc(C)c(C#N)c(SCC(=O)Nc2ccc3c(c2)OCO3)n1 2.63%, Cc1ccccc1NC(=O)CSc1nc(N)c(C#N)cc1C#N -1.94%, Cc1cc(C)c(C#N)c(SCC(=O)Nc2ccccc2C)n1 -11.6%, Cc1ccc(C)c(NC(=O)CSc2nc(C)cc(C)c2C#N)c1 11.2%, O=C(NCCc1c[nH]c2ccccc12)/C(=C/c1cccnc1)NC(=O)c1cccs1 7.81%, Cc1ccc(NC(=O)CCCN2C(=S)NC(C)(C)CC2C)cc1 (stereo not drawn) 4.19%, CCCN(c1nc(C)cc(OC)n1)S(=O)(=O)c1ccccc1 -8.31%, CCOc1ccc(-c2[nH]nc3c2C(c2cccnc2)C(C#N)=C(N)O3)cc1 (stereo not drawn) 24.6%, Cc1cc(-c2[nH]nc3c2C(c2ccc(Cl)cc2)C(C#N)=C(N)O3)c(C)s1 (stereo not drawn) 23.3%, N#CC1=C(N)Oc2n[nH]c(-c3ccncc3)c2C1c1ccsc1 (stereo not drawn) 27.9%, N#CC1=C(N)Oc2n[nH]c(-c3cccs3)c2C1c1cccnc1 (stereo not drawn) 24.1%, Cc1cc(-c2[nH]nc3c2C(c2ccsc2)C(C#N)=C(N)O3)c(C)s1 (stereo not drawn) 45.6%, COc1ccc(-c2[nH]nc3c2C(c2ccsc2)C(C#N)=C(N)O3)cc1 (stereo not drawn) 72.1%, Cc1cc(NS(=O)(=O)c2ccc(NC(=O)c3ccc(Br)o3)cc2)nc(C)n1 4.58%, N/C(=N\OC(=O)CCC1CCCC1)c1ccccn1 7.09%, CCOn1c(-n2nc(C)cc2C)nc2ccccc2c1=O -1.28%, Cc1ccc(-c2noc(CCC(=O)NCC3CCN(Cc4cccc(C)c4)CC3)n2)cc1 -0.25%, COc1cc(/C=C2/NC(=O)N(Cc3ccccc3F)C2=O)ccc1Oc1ccc([N+](=O)[O-])cn1 -10.8%, COc1cccc(CN2CCN(C3CCN(c4ccccc4F)CC3)CC2CCO)c1 (stereo not drawn) 3.43%, COc1ccc(NC(=O)CSc2ccccn2)c([N+](=O)[O-])c1 4.06%, COc1ccc(NC(=O)CSc2nncn2C)c([N+](=O)[O-])c1 41.3%, CCOc1ccc(NC(=O)Cc2cccc3ccccc23)c([N+](=O)[O-])c1 33.7%, CCOc1ccc(OCC(=O)Nc2ccc(OC)cc2[N+](=O)[O-])cc1 -4.57%, COc1ccc(NC(=O)CSc2ccccc2)c([N+](=O)[O-])c1 13%, CCOc1ccc(NC(=O)COc2ccccc2)c([N+](=O)[O-])c1 4.93%, CCCc1cc(=O)oc2cc(OCC(=O)Nc3cc(C)on3)ccc12 -41.2%, CCNS(=O)(=O)c1ccc2c(c1)n(C)c(=O)n2C 6.77%, [O-]/C(=C(\C(=S)Nc1ccccc1F)[n+]1ccccc1)c1ccc(-c2ccccc2)cc1 -0.96%, CCc1ccc(N(C(=O)c2snc(C(N)=O)c2N)C(C(=O)NCC2CCCO2)c2cccs2)cc1 (stereo not drawn) -0.4%
